Measurements published in PubChem BioAssay (NCI).
Where “and” joins values, the source holds several entries; their conditions need not be identical. Equal values may be shown once. About 83,000 compounds went through this panel and 20% of them were active in at least one assay; those are over-represented in the sample as a whole.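 For each line, cells grew in 96-well plates with the test compound present at a single concentration for 48 hours.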 Values without a mark were called inactive. Calls of active or inactive are those of the source. How the source made its calls: active means growth percent below 10; inactive means the rest.

What was measured:
Experiment in all cases: NCI-60 one-dose screen, 48 h (100 = growth as untreated, 0 = no growth, -100 = all killed)
HCT-15 colon = tested on: HCT-15 colon
HT29 colon = tested on: HT29 colon
SNB-75 CNS = tested on: SNB-75 CNS
SNB-19 CNS = tested on: SNB-19 CNS
U251 CNS = tested on: U251 CNS
PC-3 prostate = tested on: PC-3 prostate
SK-MEL-5 melanoma = tested on: SK-MEL-5 melanoma
UACC-62 melanoma = tested on: UACC-62 melanoma
LOX IMVI melanoma = tested on: LOX IMVI melanoma
SK-MEL-28 melanoma = tested on: SK-MEL-28 melanoma

**Q.** `COc1cc(CO)cc2cc3ccccc3nc12` was tested. Which growth (HCT-15 colon; 10 µM unless noted) did it give?
**A.** 106%

**Q.** What about the growth (HT29 colon; 10 µM unless noted) of the same compound?
**A.** 103%

**Q.** And the growth (SNB-75 CNS; 10 µM unless noted)?
**A.** 74.7%

**Q.** And the growth (SNB-19 CNS; 10 µM unless noted)?
**A.** 97.1%

**Q.** And the growth (U251 CNS; 10 µM unless noted)?
**A.** 99.2%

**Q.** What about the growth (PC-3 prostate; 10 µM unless noted) of the same compound?
**A.** 104%

**Q.** And the growth (SK-MEL-5 melanoma; 10 µM unless noted)?
**A.** 105%

**Q.** And the growth (UACC-62 melanoma; 10 µM unless noted)?
**A.** 98.7%

**Q.** And the growth (LOX IMVI melanoma; 10 µM unless noted)?
**A.** 100%

**Q.** What about the growth (SK-MEL-28 melanoma; 10 µM unless noted) of the same compound?
**A.** 113%

**Q.** With `CC(C)(C)CC(N)=O` as the compound, how does the growth (HCT-15 colon; 10 µM unless noted) read?
**A.** 94.9%

**Q.** And the growth (HT29 colon; 10 µM unless noted)?
**A.** 102%

**Q.** What about the growth (SNB-75 CNS; 10 µM unless noted) of the same compound?
**A.** 96.4%

**Q.** And the growth (SNB-19 CNS; 10 µM unless noted)?
**A.** 101%

**Q.** And the growth (U251 CNS; 10 µM unless noted)?
**A.** 95.1%

**Q.** What about the growth (PC-3 prostate; 10 µM unless noted) of the same compound?
**A.** 97.9%

**Q.** And the growth (SK-MEL-5 melanoma; 10 µM unless noted)?
**A.** 94.1%

**Q.** And the growth (UACC-62 melanoma; 10 µM)?
**A.** 103%

**Q.** And the growth (UACC-62 melanoma; 100 µM)?
**A.** 79.5% and 18.4%

**Q.** What about the growth (LOX IMVI melanoma; 10 µM unless noted) of the same compound?
**A.** 98.1%

**Q.** What about the growth (SK-MEL-28 melanoma; 10 µM unless noted) of the same compound?
**A.** 102%

**Q.** For `COc1ccc(-c2nc(Cl)c3c(C)nn(-c4ccc(F)cc4)c3n2)cc1`, which growth (HCT-15 colon; 10 µM unless noted) is on record?
**A.** 110%

**Q.** What about the growth (HT29 colon; 10 µM unless noted) of the same compound?
**A.** 98.3%

**Q.** And the growth (SNB-75 CNS; 10 µM unless noted)?
**A.** 104%

**Q.** What about the growth (SNB-19 CNS; 10 µM unless noted) of the same compound?
**A.** 99.7%

**Q.** What about the growth (U251 CNS; 10 µM unless noted) of the same compound?
**A.** 96.5%

**Q.** And the growth (PC-3 prostate; 10 µM unless noted)?
**A.** 89.6%

**Q.** And the growth (SK-MEL-5 melanoma; 10 µM unless noted)?
**A.** 100%

**Q.** What about the growth (UACC-62 melanoma; 10 µM unless noted) of the same compound?
**A.** 100%

**Q.** And the growth (LOX IMVI melanoma; 10 µM unless noted)?
**A.** 101%

**Q.** What about the growth (SK-MEL-28 melanoma; 10 µM unless noted) of the same compound?
**A.** 110%

**Q.** With `O=C(CCl)N(O)c1ccc(/C=C/c2ccccc2)cc1` as the compound, how does the growth (HCT-15 colon; 10 µM unless noted) read?
**A.** 78.3% and 66.3%

**Q.** And the growth (HT29 colon; 10 µM unless noted)?
**A.** 73.1% and 38.7%

**Q.** What about the growth (SNB-75 CNS; 10 µM unless noted) of the same compound?
**A.** 95.9% and 96.3%

**Q.** And the growth (SNB-19 CNS; 10 µM unless noted)?
**A.** 90.1% and 86.7%

**Q.** What about the growth (U251 CNS; 10 µM unless noted) of the same compound?
**A.** 81.5% and 73.5%

**Q.** And the growth (PC-3 prostate; 10 µM unless noted)?
**A.** 85.7% and 86.6%

**Q.** And the growth (SK-MEL-5 melanoma; 10 µM unless noted)?
**A.** 68.6% and 65.3%

**Q.** And the growth (UACC-62 melanoma; 10 µM unless noted)?
**A.** 74.6% and 72.2%

**Q.** What about the growth (LOX IMVI melanoma; 10 µM unless noted) of the same compound?
**A.** 46.8% and 36.1%

**Q.** What about the growth (SK-MEL-28 melanoma; 10 µM unless noted) of the same compound?
**A.** 107% and 112%

**Q.** With `COc1c(F)cc(-n2c(C(=O)N3CC(F)C3)cc3cccnc32)cc1F` as the compound, how does the growth (HCT-15 colon; 10 µM unless noted) read?
**A.** 98.6%

**Q.** And the growth (HT29 colon; 10 µM unless noted)?
**A.** 104%

**Q.** What about the growth (SNB-75 CNS; 10 µM unless noted) of the same compound?
**A.** 82.2%

**Q.** And the growth (SNB-19 CNS; 10 µM unless noted)?
**A.** 94.2%

**Q.** And the growth (U251 CNS; 10 µM unless noted)?
**A.** 97.7%

**Q.** And the growth (PC-3 prostate; 10 µM unless noted)?
**A.** 95.3%

**Q.** What about the growth (SK-MEL-5 melanoma; 10 µM unless noted) of the same compound?
**A.** 99%

**Q.** What about the growth (UACC-62 melanoma; 10 µM unless noted) of the same compound?
**A.** 101%

**Q.** What about the growth (LOX IMVI melanoma; 10 µM unless noted) of the same compound?
**A.** 84.2%

**Q.** And the growth (SK-MEL-28 melanoma; 10 µM unless noted)?
**A.** 122%

**Q.** `CC(=O)/C=C/c1ccc(OCc2ccc(Cl)cc2)cc1` was tested. Which growth (HCT-15 colon; 10 µM) did it give?
**A.** 96.7%

**Q.** What about the growth (HCT-15 colon; 100 µM) of the same compound?
**A.** 42%

**Q.** What about the growth (HT29 colon; 10 µM) of the same compound?
**A.** 94.3%

**Q.** What about the growth (HT29 colon; 100 µM) of the same compound?
**A.** 36.2%

**Q.** And the growth (SNB-75 CNS; 10 µM)?
**A.** 91%

**Q.** And the growth (SNB-75 CNS; 100 µM)?
**A.** 35.6%

**Q.** What about the growth (SNB-19 CNS; 10 µM) of the same compound?
**A.** 105%

**Q.** And the growth (SNB-19 CNS; 100 µM)?
**A.** 51.7%

**Q.** What about the growth (U251 CNS; 10 µM) of the same compound?
**A.** 88.3%

**Q.** And the growth (U251 CNS; 100 µM)?
**A.** 33.9%

**Q.** What about the growth (PC-3 prostate; 10 µM) of the same compound?
**A.** 90%

**Q.** And the growth (PC-3 prostate; 100 µM)?
**A.** 36.1%

**Q.** And the growth (SK-MEL-5 melanoma; 10 µM)?
**A.** 97.7%

**Q.** What about the growth (SK-MEL-5 melanoma; 100 µM) of the same compound?
**A.** -37% (active)

**Q.** What about the growth (UACC-62 melanoma; 10 µM) of the same compound?
**A.** 95.5%

**Q.** And the growth (UACC-62 melanoma; 100 µM)?
**A.** 24.6%

**Q.** What about the growth (LOX IMVI melanoma; 10 µM) of the same compound?
**A.** 86.7%

**Q.** And the growth (LOX IMVI melanoma; 100 µM)?
**A.** 32.2%

**Q.** And the growth (SK-MEL-28 melanoma; 10 µM)?
**A.** 112%

**Q.** What about the growth (SK-MEL-28 melanoma; 100 µM) of the same compound?
**A.** 26.1%

**Q.** Which growth (HCT-15 colon; 10 µM unless noted) does the source give for `C[C@@H]1O[C@@H](O[C@H]2[C@@H](OC(=O)[C@]34CCC(C)(C)C[C@H]3C3=CC[C@@H]5[C@@]6(C)C[C@H](O)[C@H](O[C@@H]7O[C@H](CO)[C@@H](O)[C@H](O)[C@H]7O)[C@@](C)(CO)[C@@H]6CC[C@@]5(C)[C@]3(C)C[C@H]4O)OC[C@@H](O)[C@@H]2O)[C@H](O)[C@H](O[C@@H]2OC[C@@H](O)[C@H](O[C@@H]3OC[C@](O)(CO)[C@H]3O[C@@H]3OC[C@@H](O)[C@H](O)[C@H]3O)[C@H]2O)[C@H]1O[C@@H]1OC[C@](O)(CO)[C@H]1O` here?
**A.** 86.4%

**Q.** And the growth (HT29 colon; 10 µM unless noted)?
**A.** 60.3%

**Q.** And the growth (SNB-75 CNS; 10 µM unless noted)?
**A.** 92.6%

**Q.** And the growth (SNB-19 CNS; 10 µM unless noted)?
**A.** 80.7%

**Q.** And the growth (U251 CNS; 10 µM unless noted)?
**A.** 42%

**Q.** And the growth (PC-3 prostate; 10 µM unless noted)?
**A.** 66%

**Q.** And the growth (SK-MEL-5 melanoma; 10 µM unless noted)?
**A.** 88.3%

**Q.** What about the growth (UACC-62 melanoma; 10 µM unless noted) of the same compound?
**A.** 79.2%

**Q.** And the growth (LOX IMVI melanoma; 10 µM unless noted)?
**A.** 81.3%

**Q.** What about the growth (SK-MEL-28 melanoma; 10 µM unless noted) of the same compound?
**A.** 9.31% (active)

**Q.** Which growth (HCT-15 colon; 10 µM unless noted) does the source give for `C=C(c1ccc(C(=O)O)cc1)c1cc2c(cc1C)C(C)(C)CCC2(C)C` here?
**A.** 74.7% and 65.1%

**Q.** What about the growth (HT29 colon; 10 µM unless noted) of the same compound?
**A.** 93.2% and 62.7%

**Q.** And the growth (SNB-75 CNS; 10 µM unless noted)?
**A.** 94.9% and 82.7%

**Q.** What about the growth (SNB-19 CNS; 10 µM unless noted) of the same compound?
**A.** 75.2% and 79.6%

**Q.** What about the growth (U251 CNS; 10 µM unless noted) of the same compound?
**A.** 84.1% and 62.8%

**Q.** And the growth (PC-3 prostate; 10 µM unless noted)?
**A.** 68.9%

**Q.** What about the growth (SK-MEL-5 melanoma; 10 µM unless noted) of the same compound?
**A.** 83% and 76.6%

**Q.** What about the growth (UACC-62 melanoma; 10 µM unless noted) of the same compound?
**A.** 74.3% and 58.7%

**Q.** And the growth (LOX IMVI melanoma; 10 µM unless noted)?
**A.** 80.2% and 81.8%

**Q.** And the growth (SK-MEL-28 melanoma; 10 µM unless noted)?
**A.** 137% and 72.9%

**Q.** Which results are given for `Cc1c(O)c(O)cc2c3c(oc12)CC(c1ccc2c(c1)OCO2)CC3=O` (stereo unspecified)?
**A.** growth (HCT-15 colon; 10 µM unless noted): 64.5%; growth (HT29 colon; 10 µM unless noted): 94.3%; growth (SNB-75 CNS; 10 µM unless noted): 87.8%; growth (SNB-19 CNS; 10 µM unless noted): 101%; growth (U251 CNS; 10 µM unless noted): 100%; growth (PC-3 prostate; 10 µM unless noted): 81.1%; growth (SK-MEL-5 melanoma; 10 µM unless noted): 82.1%; growth (UACC-62 melanoma; 10 µM unless noted): 53.4%; growth (LOX IMVI melanoma; 10 µM unless noted): 59.7%; growth (SK-MEL-28 melanoma; 10 µM unless noted): 105%

**Q.** Which results are given for `CC(=O)/C=C/c1ccc(N(CCO)Cc2ccc(C(C)(C)C)cc2)cc1`?
**A.** growth (HCT-15 colon; 10 µM): 62.5%; growth (HCT-15 colon; 100 µM): -83% (active); growth (HT29 colon; 10 µM): 59.4%; growth (HT29 colon; 100 µM): -81.5% (active); growth (SNB-75 CNS; 10 µM): 76.3%; growth (SNB-75 CNS; 100 µM): -92.3% (active); growth (SNB-19 CNS; 10 µM): 102%; growth (SNB-19 CNS; 100 µM): -89.9% (active); growth (U251 CNS; 10 µM): 75.9%; growth (U251 CNS; 100 µM): -100% (active); growth (PC-3 prostate; 10 µM): 66%; growth (PC-3 prostate; 100 µM): -90.3% (active); growth (SK-MEL-5 melanoma; 10 µM): 70%; growth (SK-MEL-5 melanoma; 100 µM): -99.5% (active); growth (UACC-62 melanoma; 10 µM): 76.5%; growth (UACC-62 melanoma; 100 µM): -86.3% (active); growth (LOX IMVI melanoma; 10 µM): 62.4%; growth (LOX IMVI melanoma; 100 µM): -100% (active); growth (SK-MEL-28 melanoma; 10 µM): 89.1%; growth (SK-MEL-28 melanoma; 100 µM): -90.7% (active)
